We go through 93 compounds from PubChem BioAssay AID624352 (Sanford-Burnham Center for Chemical Genomics, 2012).

Screen size: about 360,000 compounds; about 2,600 (0.72%) were called active. Shown is part of a subset that was picked to be rich in actives. Unmarked numbers belong to inactive results.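 How the source made its calls: active means inhibition of the luminescence signal of 40% or more relative to plate controls, in a single-dose primary screen at 18.75 µM; inactive means the rest.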

The experiment in a line: blockers of HIF-2a driven luciferase – luminescence, 786-0 RCC cells, primary screen (AID 624352). Particulars: 786-0 RCC cells HIF-2a reporter, overnight, at 18.8 µM, stronger effect = higher value.
For orientation: inhibition means the relative decrease from the control value, in per cent. With `OCCCNC(c1ccccc1)c1ccc(O)cc1` (stereo not drawn), the inhibition is 1.29%.
For `Cc1cc(C)cc(N(CC(=O)NCCSCc2ccco2)S(C)(=O)=O)c1` the value was 15.8%; for `C=CCOc1ccccc1CNn1c(C)n[nH]c1=S`, 21.3%; for `CCOc1cc(/C=C(/C#N)c2ccc(Cl)cc2)cc(Cl)c1OCC(=O)O`, 91.8% (active).
Under `COc1ccccc1CCNC(=O)C1CCN(C(=O)/C=C/c2ccccc2)CC1` stands -5.61%; under `NC(c1csc(NC(=O)Nc2ccccc2Oc2ccccc2)n1)c1ccccc1Cl` (stereo not drawn), 24.3%.
With `CCCC(C(=O)N1CCOCC1)N1C(=O)C2C3C=CC(C3)C2C1=O` (stereo not drawn), the inhibition is 5.26%.
With `COc1ccc(C2=NO[C@@H]3C(=O)N(Cc4ccccc4)C(=O)[C@H]23)cc1OC`, the inhibition is 16.2%.
For `Cc1ccc2nc(-c3ccc(Br)cc3)cn2c1` the value was 40.6% (active); for `COc1ccc(OC)c2c(N)c(C#N)c(C(F)(F)C(F)(F)F)nc12`, 8.83%.
Under `COc1cc2c(cc1OC)C(Nc1ccc(S(N)(=O)=O)cc1)=NC(C)(C)C2` stands 8.2%; under `O=C(CNC(=O)c1cc(S(=O)(=O)N2CCOCC2)ccc1N1CCCC1)Nc1ccc(F)c(F)c1`, 3.34%; under `Cc1cccc(C)c1NC(=O)CCS(=O)(=O)c1cccc2nsnc12`, 4.25%.
On to `CN(C)CCNC(=O)c1ccc(Cl)c2cc3ccccc3nc12`, for which the inhibition was 43.6% (active).
Under `CC(C)(C)OC(=O)N/N=C/c1ccc(C(=O)O)cc1` stands 4.48%; under `O=C(CCC(=O)NNc1nc2ccccc2c2nc(-c3ccccc3)nn12)NCCCN1CCCC1=O`, -19.4%.
For `Cc1cc(O)ccc1-c1cc(C(=O)NCc2cc(C(F)(F)F)cc(C(F)(F)F)c2)[nH]n1` the value was 15.8%; for `COCC(C)n1c(SCC(=O)NC2CCCCC2C)nc2ccccc2c1=O` (stereo not drawn), 15%.
Under `COc1ccc(NC(=O)CN2C(=O)COc3ccc(S(=O)(=O)N4CCOCC4)cc32)cc1` stands -0.73%; under `CC(C)C1Nc2c(C(=O)O)cccc2C(Nc2ccccc2C(=O)O)C1(C)C` (stereo not drawn), 19%; under `COc1ccc(-c2nc(-c3ccccc3)no2)c(OC)c1`, 58.9% (active).
With `CC(C)COc1ccc(C(=O)NNC(=O)CCC(=O)c2cccs2)cc1`, the inhibition is -5.7%.
For the compound `Cc1ccc2[nH]c(C(=O)O)c(NC(=O)c3ccccc3[N+](=O)[O-])c2c1`, the inhibition is 13.4%.
As for `COc1ccc(C(=O)/C=C/Nc2ccccn2)cc1`, the inhibition is 51.6% (active).
As to `CC1CCCCC1NC(=O)/C(C#N)=C/C=C/c1ccccc1[N+](=O)[O-]` (stereo not drawn), the inhibition is 79.7% (active).
Under `Cc1cccc(OCCC(=O)Nc2cc(S(=O)(=O)N3CCCCC3)ccc2N2CCOCC2)c1` stands -42.8%.
For `O=C1NC(=O)C(CCc2ccccc2)(c2ccccc2)N1` (stereo not drawn), the inhibition is 17.5%.
For the compound `COc1cc(/C=C(/NC(=O)c2ccc(Cl)cc2Cl)C(=O)O)cc(OC)c1OC`, the inhibition was 12.9%.
For `Cc1ccc(C)c(NC(=O)CN(C)C(=O)c2ccc3ncsc3c2)c1`, the inhibition was 5.94%.
In the case of `CCC(=O)N(Cc1cc2ccccc2[nH]c1=O)c1ccc(OC)cc1`, the inhibition is 20.9%.
Under `NS(=O)(=O)c1ccc(CNC(=O)c2ccc(Cl)cc2[N+](=O)[O-])cc1` stands 2.46%.
Under `COc1ccc2c(c1OC)C(=O)OC2Nc1nc(-c2ccccc2)cs1` (stereo not drawn) stands 57.8% (active); under `COc1ccc(CC(N)c2csc(NC(=O)NC(c3ccccc3)c3ccccc3)n2)cc1` (stereo not drawn), 4.75%.
For `OCCCNc1nccc(-c2cc(Nc3cccc(Cl)c3)ncn2)n1` the value was -18.5%; for `COc1ccc(-c2oc3ncnc(NCCCO)c3c2-c2ccc(OC)cc2)cc1`, 40.9% (active).
Consider `CN(C)C(=O)c1cccc(-c2cnc3c(NC=O)cc(-c4ccc(F)cc4)cn23)c1`, for which the inhibition is 9.01%.
For `O=C(CCc1nnc2ccc(NCc3ccco3)nn12)Nc1cc(F)ccc1F`, the inhibition was -0.521%.
With `C#CCNc1nc(C(C)C)nc2c1nnn2Cc1ccccc1F`, the inhibition was 4.59%.
Under `C=CCn1c(SCC(=O)NC(=O)Cc2ccccc2)nc2ccccc2c1=O` stands 15.8%; under `CCOC(=O)c1sc(/N=C/C2=C(O)CC(C)(C)CC2=O)c(C(=O)OCC)c1C`, -268%.
Turning to `Cc1ccc2c(c1)N(CC(=O)N1CCOCC1)C(=O)CO2`, the inhibition was 7.44%.
Take `CCCSC(=S)NC1CCS(=O)(=O)C1` (stereo not drawn): the inhibition was 41.3% (active).
Under `COC(=O)c1ccc(OC(=O)c2cnccn2)cc1` stands 17.4%; under `OCCNCCCCOc1ccccc1F`, -0.6%; under `COc1ccc2nc(-c3ccccn3)ccc2c1`, -77.1%.
For `Cc1nnc(NC(=O)CSc2nccn2-c2cccc(C)c2C)s1` the value was 7.22%; for `OC(c1cc(Cl)cc(Cl)c1)c1ncc(-c2ccccc2C(F)(F)F)[nH]1` (stereo not drawn), 14.7%; for `O=C(/C(=C/c1cccc(Cl)c1)c1nc2ccccc2[nH]1)c1ccccc1`, 92.8% (active).
For `N#C/C(=C(\O)C(F)(F)F)c1nnc2n1CCCCC2` the value was 19.1%.
As for `Cc1[nH]c(=O)c(C(=O)/C=C/c2ccccc2)c2c1CCCC2`, the inhibition was 72.5% (active).
Consider `CC1(C(=O)Nc2ccc3c(c2)OCCO3)CN(S(C)(=O)=O)CC(=O)N1Cc1cccc(F)c1` (stereo not drawn), for which the inhibition was 11.6%.
For `CN(C)CCNC(=O)c1cccc(-c2cnc3c(NC=O)cc(-c4cccc(C(F)(F)F)c4)cn23)c1` the value was 79.2% (active); for `COc1cc(OC)c(NS(=O)(=O)c2cn(C)cn2)cc1Cl`, 6.21%; for `O=c1c2ccccc2cnn1Cc1n[nH]c(=S)n1-c1ccccc1F`, 13.1%.
Take `COc1ccc(C)cc1-n1nnnc1SCC(=O)c1cc(C)n(Cc2ccco2)c1C`: the inhibition is -49.1%.
`Cc1cccc(NC(=O)C2CCCN(C(=O)NCc3ccccc3)C2)c1C` (stereo not drawn): the inhibition is 0.73%.
For `O=C(/C=C/c1ccc([N+](=O)[O-])o1)NNC(=O)c1ccc(F)cc1` the value was 30.1%; for `COc1cc(SC)ccc1C(=O)Nc1nc(C)cs1`, 77.6% (active).
For `Cc1ccc(CC(=O)N(C)CC(=O)N(CC(C)C)c2c(N)n(CC(C)C)c(=O)[nH]c2=O)cc1C` the value was 10.3%.
For the compound `O=C(CCCN1C(=O)C(c2ccccc2)Oc2cccnc21)Nc1ccccc1Br` (stereo not drawn), the inhibition is 12.9%.
`CN(c1ccc2nc3ccccc3c(=O)n2n1)C1CCCCC1`: the inhibition is 78.2% (active).
For `Cc1cc(C(=O)N2CCCC2(C)C(=O)O)c(C)o1` (stereo not drawn) the value was -4.82%; for `CC(C)=CCN1CCN(CCCc2ccccc2)CC1CCO` (stereo not drawn), 16.8%; for `CC(C)OCCCNC(=O)CNC(=O)c1cccs1`, -6.91%.
For `COc1ccc(NC(=O)C2C3C=CC(C3)C2C(=O)NCc2ccccn2)c(OC)c1` (stereo not drawn) the value was 10.9%.
Consider `O=C1NC(Nc2nc3ccccc3s2)(C(F)(F)F)C(=O)N1C1CCCCC1` (stereo not drawn), for which the inhibition is -11.7%.
Under `Cc1cc(C)n(C(=O)CCNC(=O)c2ccccc2Cl)n1` stands 5.47%.
Under `C=CCn1c(SCCOc2ccc(OC)cc2)nnc1C(NC(=O)c1ccc(OC)cc1)C(C)C` (stereo not drawn) stands 26.4%; under `COCc1cc(=O)n2[nH]c(C)c(-c3ccccc3)c2n1`, 11.1%.
For `COC(=O)c1c(NC(=O)CCCC(=O)O)sc2c1CCCCC2` the value was 50.8% (active); for `CC(C)Cn1cnc2c(SCc3ccc(Cl)cc3)nc(N)nc21`, -109%.
Consider `Cc1cc(C)c(S(=O)(=O)N2CCOCC2)cc1C`, for which the inhibition was 16.4%.
As for `CCN1CCCC1CNC(=O)c1ccc2c(c1)NC(=O)/C(=C\c1ccccc1F)S2` (stereo not drawn), the inhibition is -13.2%.
For `CCC1Oc2ccccc2N(CC(=O)NCCCN2CCN(CC)CC2)C1=O` (stereo not drawn) the value was 4.83%; for `CCN(C(=O)CSc1nnnn1-c1ccccc1OC)C1CCS(=O)(=O)C1` (stereo not drawn), -1.01%; for `O=C(COC(=O)CC1CC2CCC1C2)NC(=O)NC1CCCC1` (stereo not drawn), 11.3%.
Under `Cc1ccc(S(=O)(=O)N(CC(=O)Nc2cccc([N+](=O)[O-])c2)Cc2ccc(Cl)cc2)cc1` stands 8.15%.
With `O=C(NCCc1c[nH]c2ccc(Cl)cc12)c1ccc([N+](=O)[O-])cc1`, the inhibition is -9.18%.
For `COCC(C)n1c(C)cc(C(=O)COc2ccc(C)nc2[N+](=O)[O-])c1C` (stereo not drawn) the value was 50.6% (active).
In the case of `CCCc1[nH]nc2c1C(C1CC=CCC1)C(C#N)=C(N)O2` (stereo not drawn), the inhibition is 52.3% (active).
Under `O=C(O)c1ccccc1OCc1ccccc1Cl` stands 10%; under `Cc1ccc(NC(=O)CCCNC(=O)c2ccc(Cl)cc2)cc1S(=O)(=O)N1CCOCC1`, 5.62%; under `CC(=O)NC1=NN(C(C)=O)C(C)(c2ccc(Cl)s2)S1` (stereo not drawn), 14.9%.
With `CC1CCCN(C(=O)c2ccc3c(c2)C(=O)N(CCC2=CCCCC2)C3=O)C1` (stereo not drawn), the inhibition was 2.05%.
Regarding `CCN(CC)c1ccc(NC(=O)CCc2nnc3ccc(N4CCCCC4)nn23)c(C)c1`, the inhibition was -2.16%.
As for `COCCCNC(=O)CNC(=O)c1nn(-c2ccc(OC)cc2)c(=O)c2ccccc12`, the inhibition was 4.73%.
Under `O=C(CCCN1C(=O)/C(=C/c2ccco2)SC1=S)Nc1ccccc1` stands 45.3% (active).
Under `S=C(NC1CCCCC1)NN1CCOCC1` stands 12.3%; under `CC(C)(C)C(=O)NC(NC(=S)Nc1ccc(S(N)(=O)=O)cc1)C(Cl)(Cl)Cl` (stereo not drawn), 5.45%.
Under `CN(C)/C=C(/C(=O)c1ccccc1)S(=O)(=O)c1ccc(Cl)cc1` stands -9.32%; under `COc1ccc(NC(=O)/C(Cl)=C(/Cl)S(=O)Cc2ccc(C)cc2)cn1` (stereo not drawn), 90.8% (active).
As for `Oc1ccc(CNc2ccccc2O)cc1`, the inhibition is -142%.
For `COCCN(C(=O)CCC(=O)Nc1nccs1)C(C(=O)NC(C)(C)C)c1ccc(Cl)cc1` (stereo not drawn) the value was 5.58%.
